In PubChem BioAssay AID504803 (The Scripps Research Institute Molecular Screening Center, 2011):
The campaign covered roughly 340,000 compounds. About 1,700 (0.5%) were called active. Many of the other results were omitted from the sample, so actives are more common in it than they were. A number with no mark means an inactive call. Rule as the data show it: active = inhibition above about 36%; inactive = the rest.

Each molecule was assayed against Serine protease HTRA1 (Homo sapiens) (UniProt Q92743) (assay: HTRA1 serine protease inhibitors, primary screen, biochemical, fluorescence polarization, HTS (AID 504803;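 also: 0% = enzyme with DMSO and 100% = wells lacking enzyme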)). Details: recombinant HTRA1, FP-rhodamine activity-based probe, at 5.96 µM, stronger effect = higher value.
Sequence of Serine protease HTRA1 (Homo sapiens) (Q92743 whole entry, looked up): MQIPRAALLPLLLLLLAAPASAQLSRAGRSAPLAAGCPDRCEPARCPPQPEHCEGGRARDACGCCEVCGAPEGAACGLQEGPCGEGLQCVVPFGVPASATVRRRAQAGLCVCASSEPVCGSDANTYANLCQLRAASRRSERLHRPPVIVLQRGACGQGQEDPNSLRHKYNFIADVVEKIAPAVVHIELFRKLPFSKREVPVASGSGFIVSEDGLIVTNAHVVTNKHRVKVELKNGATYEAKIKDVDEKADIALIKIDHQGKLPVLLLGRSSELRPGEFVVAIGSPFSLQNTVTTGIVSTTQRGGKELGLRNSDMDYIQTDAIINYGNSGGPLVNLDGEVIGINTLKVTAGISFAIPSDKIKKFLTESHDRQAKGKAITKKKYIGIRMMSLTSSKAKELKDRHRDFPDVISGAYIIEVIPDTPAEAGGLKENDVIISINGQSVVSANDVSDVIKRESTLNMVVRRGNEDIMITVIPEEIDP

| SMILES | inhibition |
| --- | --- |
| CCCn1c(N)c(C(=O)CSc2nnc(Cc3cccs3)n2C2CC2)c(=O)[nH]c1=O | 3% |
| O=C(NN=Cc1ccc2c(c1)CCC2)c1ccccc1O | -0.46% |
| COc1ccc(OC)c(Nc2nc(-c3ccc(O)c(O)c3)cs2)c1 | 64.3% (active) |
| Cc1cc(Cl)ccc1C(=O)C1CCCN(C(=O)c2ccc3c(c2)OCO3)C1 (stereo unspecified) | -4.58% |
| O=[N+]([O-])c1ccc(C(S(=O)(=O)Cc2ccccc2)S(=O)(=O)Cc2ccccc2)cc1 | -1.31% |
| Cc1ccc(NC(=O)c2ccco2)cc1 | 1.31% |
| c1ccc(Cn2nnc3c(NCC4CC4)ncnc32)cc1 | -4.95% |
| CSc1ncnc2c1ncn2CCCNCc1ccco1 | 8.47% |
| CC(C)CCOc1ccc(C(=O)Nc2cc(S(=O)(=O)N3CCOCC3)ccc2N2CCOCC2)cc1 | -7.89% |
| Oc1ccc(C2Nc3cccc4cccc(c34)N2)cc1 | 22.9% |
| CN(c1ccccc1)S(=O)(=O)c1ccc(C(=O)NCc2cccnc2)cc1 | 2.31% |
| O=c1ccc2c(-c3ccccc3S(=O)(=O)O)c3ccc(O)c(O)c3oc-2c1O | 37.8% (active) |
| CCOC(=O)c1c(NC(=O)COC(=O)c2ccc(S(=O)(=O)C(F)F)cc2)sc(C(=O)N(C)C)c1C | -16.1% |
| Oc1ccc(CNc2ccccc2O)cc1 | 52.1% (active) |
| O=C(Nc1sc2c(c1-c1nc3ccccc3[nH]1)CCCC2)C1CC1 | 3.75% |
| Cc1cccc(N2CCN(C(=O)c3ccccc3NC(=O)C3CCCCC3C(=O)O)CC2)c1 (stereo unspecified) | 2.87% |
| COc1ccc(CN2C(=O)C(CC(=O)NCCCCc3ccccc3)CC(C(=O)N3CCOCC3)=C2C)cc1 (stereo unspecified) | 5.2% |
| COc1ccc(-c2csc(Nc3cccc(C)n3)n2)cc1OC | 13.4% |
| Cc1ccn(CC(=O)NC2CCCN(Cc3ccccc3F)C2)n1 (stereo unspecified) | 0.25% |
| Cc1cc(-c2csc(N)n2)c(C)n1-c1ccccc1 | 52.5% (active) |
| O=C(N/N=C/c1ccc(O)c(O)c1)C1c2ccccc2Oc2ccccc21 | 68.8% (active) |
| COc1cc(O)c2c(=O)c3c(O)c(O)ccc3oc2c1OC | 53.9% (active) |
| COc1ccc2nc(-c3ccccn3)ccc2c1 | 4.04% |

| SMILES | inhibition |
| --- | --- |
| O=S(=O)(NCCNS(=O)(=O)c1ccccc1)c1ccccc1 | 4.81% |
| CCOc1cc(/C=N/NC(=O)c2ccncc2)cc(Br)c1O | 3.19% |
| Fc1ccccc1N=C1Nc2cccc3cccc1c23 | -6.03% |
| CC[C@@H]1Cc2cc(O)ccc2C2=C1c1ccc(O)cc1C[C@H]2CC | 44.3% (active) |
| CC(C)(C)c1nnc(NC(=O)C2c3ccccc3Oc3ccccc32)s1 | -41.3% |
| CCCCN1C[C@H](c2ccc(Br)cc2)[C@@H](CC(=O)Nc2ccc(Br)cc2)C1=O | -22.8% |
| CC(C)/C=N/NC(=O)c1cc(Br)ccc1O | 6.13% |
| O=C(NN=Cc1ccccc1O)NN=Cc1ccccc1O | 25.9% |
| CCN(CC)C(=O)C1=C(C)N(Cc2ccc(C(C)(C)C)cc2)C(=O)C(CC(=O)NCc2cccc3ccccc23)C1 (stereo unspecified) | -39.3% |
| COc1cccc2c(O)cc(=O)n(C)c12 | -0.49% |
| COc1ccc(Br)cc1/C=N/Nc1ccc(S(=O)(=O)Nc2ccccc2C(=O)O)cc1[N+](=O)[O-] | -2.73% |
| CC(=O)N/N=C(\C)c1ccc(Br)cc1Br | 2.26% |
| Cc1ccc(/C=N/NC(=O)c2cc3ccccc3cc2O)o1 | 50.2% (active) |
| CCN1CCCC1CNC(=O)c1ccc2c(c1)NC(=O)/C(=C\c1ccccc1F)S2 (stereo unspecified) | -43.1% |
| Cc1c(NC(=O)COC(=O)/C=C/c2cccc(F)c2)c(=O)n(-c2ccccc2)n1C | -0.4% |
| COCOCCn1cc(CN2CCS(=O)(=O)N(Cc3ccc(-c4ccc(OC)cc4)cc3)C(CC(C)C)C2=O)nn1 (stereo unspecified) | -16.7% |
| CCN(CC)C(=O)C1=C(C)N(Cc2ccc(F)cc2)C(=O)C(CC(=O)NC2CCCC2)C1 (stereo unspecified) | 1.89% |
| CCC(Oc1ccccc1)C(=O)OCC(=O)Nc1c(C)nn(-c2ccccc2)c1C (stereo unspecified) | -6.47% |
| CCOC(=O)C1CCN(C(=O)c2ccc3c(=O)n4nc(Nc5ccccc5CC)sc4nc3c2)CC1 | -34.2% |
| Cc1ccc(C(=O)N[C@H](C(=O)N2CCN(c3ncccn3)CC2)C(C)C)cc1 | 5.28% |
| Cc1ccc(Nc2ccccc2N)cc1 | 47.8% (active) |
| Cc1noc(C)c1NC(=O)N(C)C[C@@H]1Oc2cc(Br)ccc2S(=O)(=O)N([C@@H](C)CO)C[C@H]1C | 0.21% |
| CSc1ncnc2c1ncn2CCCNCc1cccs1 | 3.07% |
